Reference: ChEMBL document CHEMBL1961873, “Compounds: GSK PKIS; Assays: Nanosyn kinase panel” (2012)

Assays:
[1] = target: T1, Serine/threonine-protein kinase D2 (Homo sapiens) (UniProt Q9BZL6); details: at 1 µM;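 note: mean value of PRKD2 inhibition, from the GSK PKIS screening panel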
T1 sequence (whole entry): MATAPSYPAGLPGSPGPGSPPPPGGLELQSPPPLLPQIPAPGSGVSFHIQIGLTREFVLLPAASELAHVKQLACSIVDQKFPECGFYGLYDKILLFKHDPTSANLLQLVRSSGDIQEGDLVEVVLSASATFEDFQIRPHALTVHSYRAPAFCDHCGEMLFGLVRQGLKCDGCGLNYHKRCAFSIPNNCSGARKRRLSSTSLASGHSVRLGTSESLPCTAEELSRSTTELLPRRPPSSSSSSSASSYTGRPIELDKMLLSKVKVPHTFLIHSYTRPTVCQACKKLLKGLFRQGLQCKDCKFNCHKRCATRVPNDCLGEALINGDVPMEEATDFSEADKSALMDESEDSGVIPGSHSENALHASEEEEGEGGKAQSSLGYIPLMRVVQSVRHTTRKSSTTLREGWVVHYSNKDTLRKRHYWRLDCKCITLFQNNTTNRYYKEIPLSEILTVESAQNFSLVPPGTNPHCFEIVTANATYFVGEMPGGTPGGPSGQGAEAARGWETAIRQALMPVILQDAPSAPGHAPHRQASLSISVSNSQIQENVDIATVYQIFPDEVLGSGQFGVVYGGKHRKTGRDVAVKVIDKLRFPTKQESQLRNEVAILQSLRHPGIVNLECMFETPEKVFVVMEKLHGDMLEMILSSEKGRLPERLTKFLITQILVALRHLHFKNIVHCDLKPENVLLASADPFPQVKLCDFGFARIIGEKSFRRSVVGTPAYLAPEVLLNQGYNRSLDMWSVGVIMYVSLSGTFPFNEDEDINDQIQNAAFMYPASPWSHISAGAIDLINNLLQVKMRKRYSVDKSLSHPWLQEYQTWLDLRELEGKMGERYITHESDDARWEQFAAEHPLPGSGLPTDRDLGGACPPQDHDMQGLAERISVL

[2] = target: T2, Serine/threonine-protein kinase D3 (Homo sapiens) (UniProt O94806); details: at 0.1 µM
T2 sequence (whole entry): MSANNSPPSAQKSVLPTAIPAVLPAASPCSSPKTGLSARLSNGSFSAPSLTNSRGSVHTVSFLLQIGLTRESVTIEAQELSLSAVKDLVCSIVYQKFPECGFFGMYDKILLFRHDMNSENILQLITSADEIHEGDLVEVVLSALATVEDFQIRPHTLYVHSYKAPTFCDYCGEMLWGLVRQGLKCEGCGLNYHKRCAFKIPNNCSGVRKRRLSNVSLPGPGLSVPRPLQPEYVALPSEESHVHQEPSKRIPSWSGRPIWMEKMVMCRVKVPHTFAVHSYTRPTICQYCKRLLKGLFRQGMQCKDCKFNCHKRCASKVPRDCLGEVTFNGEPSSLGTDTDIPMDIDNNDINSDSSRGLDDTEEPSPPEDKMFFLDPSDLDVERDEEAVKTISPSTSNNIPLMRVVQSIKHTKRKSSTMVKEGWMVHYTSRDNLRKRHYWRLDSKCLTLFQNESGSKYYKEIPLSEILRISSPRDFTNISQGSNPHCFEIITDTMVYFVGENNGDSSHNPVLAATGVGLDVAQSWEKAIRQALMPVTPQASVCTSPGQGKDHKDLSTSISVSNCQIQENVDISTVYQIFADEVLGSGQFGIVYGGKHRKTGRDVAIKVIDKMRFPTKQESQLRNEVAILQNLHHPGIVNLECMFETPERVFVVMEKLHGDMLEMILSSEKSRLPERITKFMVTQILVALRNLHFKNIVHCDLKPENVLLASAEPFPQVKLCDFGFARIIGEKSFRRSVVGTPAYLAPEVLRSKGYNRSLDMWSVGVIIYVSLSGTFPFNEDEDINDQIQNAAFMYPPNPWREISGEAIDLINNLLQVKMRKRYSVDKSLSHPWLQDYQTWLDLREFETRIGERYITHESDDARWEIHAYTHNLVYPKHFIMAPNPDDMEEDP

[3] = target: T2, Serine/threonine-protein kinase D3 (Homo sapiens); details: at 1 µM
[4] = target: T3, cGMP-dependent protein kinase 1 (Homo sapiens) (UniProt Q13976); details: at 0.1 µM
T3 sequence (whole entry): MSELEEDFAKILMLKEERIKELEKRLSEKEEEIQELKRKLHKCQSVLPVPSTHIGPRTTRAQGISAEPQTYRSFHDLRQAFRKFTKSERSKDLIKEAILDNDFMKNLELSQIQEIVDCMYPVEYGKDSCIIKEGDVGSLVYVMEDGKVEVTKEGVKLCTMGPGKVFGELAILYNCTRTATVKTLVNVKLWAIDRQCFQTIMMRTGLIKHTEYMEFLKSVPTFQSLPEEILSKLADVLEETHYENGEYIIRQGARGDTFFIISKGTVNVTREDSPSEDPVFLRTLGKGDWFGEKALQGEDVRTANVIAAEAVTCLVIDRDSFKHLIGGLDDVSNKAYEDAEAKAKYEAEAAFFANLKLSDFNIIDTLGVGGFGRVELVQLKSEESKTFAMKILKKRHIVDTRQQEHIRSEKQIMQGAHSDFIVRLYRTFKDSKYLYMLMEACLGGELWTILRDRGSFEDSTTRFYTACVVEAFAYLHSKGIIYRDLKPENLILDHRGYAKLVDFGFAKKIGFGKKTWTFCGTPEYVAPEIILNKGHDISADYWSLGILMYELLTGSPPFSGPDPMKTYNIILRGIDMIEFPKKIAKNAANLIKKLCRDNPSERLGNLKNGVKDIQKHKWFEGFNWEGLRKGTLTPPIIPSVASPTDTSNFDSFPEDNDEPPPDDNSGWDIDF

[5] = target: T3, cGMP-dependent protein kinase 1 (Homo sapiens); details: at 1 µM
[6] = target: T4, cGMP-dependent protein kinase 2 (Homo sapiens) (UniProt Q13237); details: at 0.1 µM
T4 sequence (whole entry): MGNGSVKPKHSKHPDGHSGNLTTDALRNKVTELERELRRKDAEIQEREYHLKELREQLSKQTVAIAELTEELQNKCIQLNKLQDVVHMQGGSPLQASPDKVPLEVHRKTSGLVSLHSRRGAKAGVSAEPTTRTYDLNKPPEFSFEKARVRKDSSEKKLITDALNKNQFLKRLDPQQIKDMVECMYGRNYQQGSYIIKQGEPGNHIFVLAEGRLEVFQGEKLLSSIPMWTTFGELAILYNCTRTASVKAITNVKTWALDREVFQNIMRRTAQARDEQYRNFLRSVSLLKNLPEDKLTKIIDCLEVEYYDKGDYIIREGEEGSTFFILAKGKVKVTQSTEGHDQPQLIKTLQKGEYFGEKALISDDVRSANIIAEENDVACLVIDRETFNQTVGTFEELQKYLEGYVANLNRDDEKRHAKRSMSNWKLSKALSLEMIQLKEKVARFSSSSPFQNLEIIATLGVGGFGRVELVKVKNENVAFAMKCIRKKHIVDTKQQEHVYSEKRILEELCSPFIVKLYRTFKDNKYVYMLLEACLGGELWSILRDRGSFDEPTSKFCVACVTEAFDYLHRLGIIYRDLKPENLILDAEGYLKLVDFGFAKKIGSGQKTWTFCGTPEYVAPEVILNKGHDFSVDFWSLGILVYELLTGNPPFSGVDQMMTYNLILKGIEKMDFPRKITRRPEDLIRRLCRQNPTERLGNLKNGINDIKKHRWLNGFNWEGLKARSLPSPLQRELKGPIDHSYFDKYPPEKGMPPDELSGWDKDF

[7] = target: T4, cGMP-dependent protein kinase 2 (Homo sapiens); details: at 1 µM
[8] = target: T5, cAMP-dependent protein kinase catalytic subunit PRKX (Homo sapiens) (UniProt P51817); details: at 0.1 µM
T5 sequence (whole entry): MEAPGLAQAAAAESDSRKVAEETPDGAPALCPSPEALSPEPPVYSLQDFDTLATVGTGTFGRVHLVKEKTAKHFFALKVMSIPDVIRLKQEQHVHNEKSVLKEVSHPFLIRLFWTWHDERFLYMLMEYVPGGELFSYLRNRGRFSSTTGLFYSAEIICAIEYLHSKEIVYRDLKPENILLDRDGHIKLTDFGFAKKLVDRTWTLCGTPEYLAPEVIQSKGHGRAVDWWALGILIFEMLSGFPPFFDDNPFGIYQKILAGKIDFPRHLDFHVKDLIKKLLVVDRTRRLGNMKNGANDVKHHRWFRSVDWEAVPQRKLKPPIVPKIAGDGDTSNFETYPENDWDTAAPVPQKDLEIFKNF

[9] = target: T5, cAMP-dependent protein kinase catalytic subunit PRKX (Homo sapiens); details: at 1 µM
[10] = target: Rho-associated protein kinase 1 (Homo sapiens) (UniProt Q13464); details: at 0.1 µM;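 note: values are mean percent inhibition of ROCK1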
Sequence of Rho-associated protein kinase 1 (Homo sapiens) (Q13464 2-1354 limits assumed): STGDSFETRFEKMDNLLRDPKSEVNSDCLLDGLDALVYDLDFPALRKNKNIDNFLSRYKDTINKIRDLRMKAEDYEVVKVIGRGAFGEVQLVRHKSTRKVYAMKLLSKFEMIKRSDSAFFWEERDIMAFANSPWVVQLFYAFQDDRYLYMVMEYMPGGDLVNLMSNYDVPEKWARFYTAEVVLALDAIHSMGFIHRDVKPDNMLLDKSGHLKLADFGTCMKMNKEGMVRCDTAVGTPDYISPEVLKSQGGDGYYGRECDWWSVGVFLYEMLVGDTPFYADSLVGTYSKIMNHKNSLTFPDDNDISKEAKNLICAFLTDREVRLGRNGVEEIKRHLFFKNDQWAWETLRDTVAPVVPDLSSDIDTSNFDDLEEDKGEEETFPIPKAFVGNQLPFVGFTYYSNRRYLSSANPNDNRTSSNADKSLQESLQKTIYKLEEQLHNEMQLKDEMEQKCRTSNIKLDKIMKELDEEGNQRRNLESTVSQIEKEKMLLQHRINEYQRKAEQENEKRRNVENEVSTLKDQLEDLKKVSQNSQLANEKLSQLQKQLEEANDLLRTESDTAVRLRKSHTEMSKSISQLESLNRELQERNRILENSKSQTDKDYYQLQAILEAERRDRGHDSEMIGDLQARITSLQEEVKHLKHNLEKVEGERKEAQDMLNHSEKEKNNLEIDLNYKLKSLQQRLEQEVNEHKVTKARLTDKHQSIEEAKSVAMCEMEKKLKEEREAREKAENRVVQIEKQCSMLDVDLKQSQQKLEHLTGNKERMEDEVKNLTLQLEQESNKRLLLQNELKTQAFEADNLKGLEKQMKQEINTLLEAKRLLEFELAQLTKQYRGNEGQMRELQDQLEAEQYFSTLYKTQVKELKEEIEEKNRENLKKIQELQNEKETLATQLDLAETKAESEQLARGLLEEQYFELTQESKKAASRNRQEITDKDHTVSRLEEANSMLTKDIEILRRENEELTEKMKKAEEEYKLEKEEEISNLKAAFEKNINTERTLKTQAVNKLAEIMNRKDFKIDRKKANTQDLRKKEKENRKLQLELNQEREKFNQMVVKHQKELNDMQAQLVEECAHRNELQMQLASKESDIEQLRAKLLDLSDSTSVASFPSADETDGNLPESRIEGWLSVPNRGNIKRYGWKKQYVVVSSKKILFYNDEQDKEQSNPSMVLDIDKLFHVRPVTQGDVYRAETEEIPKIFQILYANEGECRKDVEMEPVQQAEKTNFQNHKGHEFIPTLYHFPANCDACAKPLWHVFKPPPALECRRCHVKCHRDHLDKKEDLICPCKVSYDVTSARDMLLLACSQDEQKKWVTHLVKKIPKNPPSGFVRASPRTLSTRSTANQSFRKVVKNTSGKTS

| SMILES | inhibition [1] [%] | inhibition [2] [%] | inhibition [3] [%] | inhibition [4] [%] | inhibition [5] [%] | inhibition [6] [%] | inhibition [7] [%] | inhibition [8] [%] | inhibition [9] [%] | inhibition [10] [%] |
| --- | --- | --- | --- | --- | --- | --- | --- | --- | --- | --- |
| Cc1ccc(C(=O)NC2CCCCC2)cc1-c1ccc(C(=O)NCC2CC2)cc1 | 2.9 | 2.25 | 2.53 | 4.55 | 4.23 | 2.62 | 2.94 | 2.1 | 0.91 | 1.64 |
| CS(=O)(=O)CCNCc1nc(-c2ccc3ncnc(Nc4ccc(F)c(Cl)c4)c3c2)cs1 | 2.87 | 1.23 | 1.58 | 1.73 | 3.32 | 0.95 | 2.67 | 0.91 | 1.76 | 1.23 |
| COc1cc2ncn(-c3cc(O[C@H](C)c4ccccc4Cl)c(C(N)=O)s3)c2cc1OC | 4.06 | 2.93 | 2.62 | 3.62 | 4.56 | 3.5 | 5.66 | 2.91 | – | 1.18 |
| CCCN1CCC=C(c2ccc(Nc3nc(Nc4ccccc4C(N)=O)c4cc[nH]c4n3)c(C)c2)C1 | 68.5 | 18.8 | 61.7 | 4.43 | 18.8 | 5.72 | 31.8 | 2.31 | 2.1 | 2.33 |
| CS(=O)(=O)CCNCc1ccc(-c2ccc3ncnc(Nc4ccc(OCc5cccc(F)c5)c(C(F)(F)F)c4)c3c2)o1 | 5.13 | 4.32 | 3.88 | 2.84 | 5.15 | 1.78 | 3.11 | 2.44 | 4.07 | 1.46 |
| CN(C)c1cc2c(Nc3ccc4nc(Cc5ccccc5)[nH]c4c3)ncnc2cn1 | 5.15 | 5.52 | 6.09 | 5.01 | 6.25 | 2.1 | 4.22 | 2.16 | 2.25 | 5.7 |
| CNC(=O)c1cncc(/C=C/c2c(Cl)cccc2Cl)c1 | 3.77 | 1.19 | 4.45 | 4.02 | 5.23 | 1.23 | 4.56 | 1.86 | 1.79 | 1.46 |
| N#Cc1c(NC(=O)c2cccc3ccccc23)sc2c1CCCC2 | 2.96 | 4.61 | 4.09 | 3.4 | 3.28 | 1.51 | 3.5 | 2.34 | 1.92 | 0.98 |
| CCn1c(-c2nonc2N)nc2ccncc21 | 3.25 | 0.84 | 2.17 | 0.57 | 3.36 | 2.12 | 8.39 | 0.91 | -1.6 | 1.94 |
| CCc1cccc(NC(=O)Nc2ccc(Oc3ccc4nc(NC(=O)OC)[nH]c4c3)cc2)c1 | 1.88 | 1.72 | 0.75 | -0.2 | 3.08 | 0.88 | 0.86 | 0.91 | 3.18 | 12.1 |
| O=C1Nc2ccc(C(=O)c3ccco3)cc2C1=Cc1cc(Cl)c(O)c(Cl)c1 | 5.54 | 3.68 | 6.98 | 1.67 | 4.46 | 1.29 | 5.93 | 1.34 | 2.91 | 1.44 |
| Nc1ncnc2occ(-c3ccc(NC(=O)Nc4cccc(C(F)(F)F)c4)cc3)c12 | 4.09 | 5.37 | 5.91 | 3.04 | 1.94 | 2.46 | 3.85 | 1.94 | 3.42 | 4.04 |
| CS(=O)(=O)Nc1ccc(N/C=C2\C(=O)Nc3ccccc32)cc1 | 2.63 | -1.78 | -0.06 | -1.67 | -1.49 | -0.94 | 3.29 | -0.88 | 0.66 | -0.53 |
| O=C1NC(=O)C(c2ccc(Cl)cc2)=C1Nc1ccc(Cl)c(C(=O)O)c1 | -0.34 | -1.37 | -0.38 | -0.49 | -0.47 | -1.52 | -0.68 | -1.61 | -1.33 | -0.15 |
| CCn1c(-c2nonc2N)nc2c(N3CCCC3)nccc21 | -0.31 | -0.29 | 0.75 | 0.96 | 3.63 | 1.09 | 9.26 | 0.17 | 0.74 | 3.22 |
| COc1cc2ncn(-c3cc(OCc4ccccc4Cl)c(C(N)=O)s3)c2cc1OC | 1.64 | 0.33 | 0.33 | 1.08 | 3.55 | 0.53 | 1.84 | -0.05 | -3.1 | -0.3 |
| COc1cccc(-n2ncc3c(N/N=C/c4cccc(F)c4)ncnc32)c1 | -1.18 | -0.44 | -0.79 | 2.15 | 3.23 | 2.4 | 3.95 | 1.69 | 2.08 | 0.34 |
